# Reference: PubChem BioAssay AID624377 (The Scripps Research Institute Molecular Screening Center, 2012)
# Among all 360,000 compounds or so, about 680 (0.19%) were called active. No stated cut-off is given here; in the data, active means inhibition above about 25%; inactive means the rest. The list comes from a sample in which actives are over-represented; it also holds similar structures and randomly drawn compounds.
# Biological target: Arf-GAP with SH3 domain, ANK repeat and PH domain-containing protein 1 (Homo sapiens) (UniProt Q9ULH1)
# Experiment: blockers of ASAP1-stimulated ARF1 GTP hydrolysis – biochemical, fluorescence polarization, primary screen (AID 624377);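 further: 0% = vehicle with enzyme and substrate and 100% = no enzyme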
# Details: GDP FP detection, at 16.5 µM, active compounds read high
# Chain of Arf-GAP with SH3 domain, ANK repeat and PH domain-containing protein 1 (Homo sapiens) (Q9ULH1 325-724 limits assumed): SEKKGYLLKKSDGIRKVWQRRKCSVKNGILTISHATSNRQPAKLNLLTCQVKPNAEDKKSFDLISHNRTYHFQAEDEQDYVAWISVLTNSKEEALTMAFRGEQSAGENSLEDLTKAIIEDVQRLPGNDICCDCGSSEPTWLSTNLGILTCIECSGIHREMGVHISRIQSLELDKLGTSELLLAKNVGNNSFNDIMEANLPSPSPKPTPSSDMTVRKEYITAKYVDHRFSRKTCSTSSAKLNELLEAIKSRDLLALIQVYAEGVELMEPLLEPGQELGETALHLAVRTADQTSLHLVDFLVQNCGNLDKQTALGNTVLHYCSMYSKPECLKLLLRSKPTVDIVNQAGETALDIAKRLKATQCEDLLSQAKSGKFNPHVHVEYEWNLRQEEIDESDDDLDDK
row,SMILES,inhibition
1,COC(=O)C1=C(C)N(Cc2ccccc2C(F)(F)F)C(=NCc2ccc(OC)cc2)NC1c1cccc(C(F)(F)F)c1 (stereo not drawn),-0.5% (inactive)
2,COC(=O)Nc1nc2ccc(C(=O)C3CC3)cc2[nH]1,3.58% (inactive)
3,CCOC(=O)c1ccc(NC(=O)c2c(N)n(C)c(=O)[nH]c2=O)cc1,10.2% (inactive)
4,COCCNc1nc(Nc2ccccc2Cl)c2sc(-c3ccccc3)cc2n1,13.4% (inactive)
5,O=S1(=O)c2ccc(Br)cc2-n2nncc2CN1Cc1cccc(Cl)c1,-4.19% (inactive)
6,COC(=O)c1c(-c2ccc(OC)cc2)c2c(c3c4ccccc4n(S(=O)(=O)c4ccc(C)cc4)c13)C(=O)N(C)C2,5.81% (inactive)
7,Fc1ccc(-c2ccc(-c3nn4c(-c5ccco5)nnc4s3)o2)cc1,-2.12% (inactive)
8,COC(=O)[C@]12C[C@H](CC(=O)NCc3ccc(OC)c(OC)c3)C(=O)N(Cc3ccccc3)C1=C[C@H](C(C)C)O[C@@H]2C1CC1,-17.1% (inactive)
9,COc1ccc(CNS(=O)(=O)c2cc(Br)ccc2Br)cc1,-8.38% (inactive)
10,CCCCCCCCN1C(=O)[C@@H](CC(=O)NCc2ccc(C)o2)C[C@@]2(C(=O)OC)C1=C[C@H](C(C)(C)C)O[C@@H]2C,-18.4% (inactive)
11,O=S(=O)(NCc1ccccc1)c1ccc(S(=O)(=O)N2CCCC2)cc1,16.8% (inactive)
12,COC(=O)C1=C(C)N(Cc2ccccc2C(F)(F)F)C(=NCC2CC2)NC1c1cccc(Cl)c1 (stereo not drawn),17.5% (inactive)
13,CN1C(=O)C2CC(O)C(SC3CC4C(=O)N(C)C(=O)C4CC3O)CC2C1=O (stereo not drawn),-4.75% (inactive)
14,COc1ccc(CCNC(=O)c2ccc3c(c2)NC(=O)C(N2CCOCC2)S3)cc1OC (stereo not drawn),-5.91% (inactive)
15,Cc1cc(Br)cn2c(Cc3ccccc3C(F)(F)F)c(-c3ccc(C#N)cc3)nc12,-9.38% (inactive)
16,COC(=O)C(C(=O)OC)c1ccccc1NS(=O)(=O)c1cccc2ccccc12,-1.63% (inactive)
17,COC(=O)C1=C(C)NC(=O)/C1=C/c1ccc(CNS(=O)(=O)c2ccc(C)cc2)o1,-2.9% (inactive)
18,CCC(=C/c1sc2ccc3ccccc3c2[n+]1C)/C=C1\Sc2ccc3ccccc3c2N1C,41.1% (active)
19,COC(=O)c1c(-c2ccc(OC)cc2)c2c(c3c4cc(OC)ccc4n(S(=O)(=O)c4ccc(F)cc4)c13)C(=O)N(C)C2,-0.62% (inactive)
20,COc1ccc(-c2ccccc2C2Cc3nnccc3CN2C(=O)Nc2ccccc2)cc1 (stereo not drawn),-1.04% (inactive)
21,COC(=O)[C@]12C[C@H](CC(=O)NCCC(C)C)C(=O)N(CCc3ccc(OC)c(OC)c3)C1=C[C@H](C(C)(C)C)O[C@@H]2C,10.4% (inactive)
22,Cc1[nH]c2ccccc2c1CC(=O)Nc1ccc(Nc2cccnc2)c(-c2cccc(Cl)c2)c1,23.9% (inactive)
23,CCCc1ccc(OCc2ccc(C(=O)N/N=C/c3cccc([N+](=O)[O-])c3)o2)c(OC)c1,-0.67% (inactive)
24,COC(=O)[C@]12C[C@H](CC(=O)NCc3ccccc3)C(=O)N(CCC3=CCCCC3)C1=C[C@H](C(C)(C)C)O[C@@H]2C,-6.37% (inactive)

row,SMILES,inhibition
1,CC(=O)Nc1cc(-c2ccc(N3CCN(C)CC3)cc2)cn2c(-c3cccc(C(=O)N(C)C)c3)cnc12,40.6% (active)
2,Cc1ccc2nc(CN(C)C(=O)[C@@H](Cc3ccccc3)NC(=O)[C@H]3O[C@@H](n4ccc(=O)[nH]c4=O)[C@H](O)[C@@H]3O)[nH]c2c1,-16.7% (inactive)
3,Cc1ccc(C(=O)Nc2c(-c3ccccc3)[nH][nH]c2=O)cc1,-5.65% (inactive)
4,C[C@@H]1CN([C@H](C)CO)C(=O)CCCn2cc(nn2)CO[C@H]1CN(C)C(=O)Nc1ccc(N2CCCCC2)cc1,-5.8% (inactive)
5,CN(C)C(=O)c1ccc(NC(=O)c2ccccc2-c2ccccc2)cc1,6.53% (inactive)
6,CCn1c2ccccc2c2cc(NC(=O)COC(=O)c3cc(S(=O)(=O)N4CCCCC4)ccc3Cl)ccc21,0.3% (inactive)
7,CC(C)(C)n1nc(C2CC2)c(Br)c1NC(=O)c1ccccc1F,-0.45% (inactive)
8,Nc1[nH]c(C(=O)c2ccccc2)c(-c2ccc(Cl)cc2Cl)c1C(=O)c1ccccc1,1.42% (inactive)
9,O=C(NCc1ccccc1)[C@H]1CCCN1C(=O)[C@H]1CCCN1C(=O)c1cc(F)cc(F)c1,5.35% (inactive)
10,C[C@H](CO)N1C[C@H](C)[C@@H](CN(C)C(=O)Nc2ccccc2F)OCc2cn(nn2)CCCC1=O,-10.4% (inactive)
11,CCCCCCCCN1C(=O)[C@@H](CC(=O)N2CCN(C(=O)OCC)CC2)C[C@@]2(C(=O)OC)C1=C[C@H](C1CCCC1)O[C@@H]2C,-6.71% (inactive)
12,COc1ccc(NC(=O)N(C)C[C@@H]2OCCCC[C@@H](C)Oc3ccc(NC(=O)NC4CCCCC4)cc3C(=O)N([C@H](C)CO)C[C@@H]2C)cc1,-0.3% (inactive)
13,Cc1cc2c(nc1C)CCCN2C,-12% (inactive)
14,Cc1cccc(N2Cc3ccccc3C2=NC(=O)c2ccc(Cl)nc2)c1,-4.91% (inactive)
15,CCOC(=O)C1CSCCS(=O)(=O)N1Cc1ccc(Cl)cc1 (stereo not drawn),1.02% (inactive)
16,CCc1c(-c2ccccc2OC)ncn1CCc1ccccc1OC,8.29% (inactive)
17,Cc1cc2nc3c(=O)[nH]c(=O)nc-3n(C[C@H](O)[C@H](O)[C@H](O)CO)c2cc1C,0.24% (inactive)
18,COC(=O)Cc1nnn2c1[C@H](C)[C@H](c1ccccc1Br)OCC2,-9.73% (inactive)
19,COCCNC(=S)N(C)[C@H]1C[C@H]2c3[nH]c4ccccc4c3CCN2C[C@H]1[C@H](C)O,6.89% (inactive)
20,COc1ccc(-c2cc(NC=O)c3ncc(-c4cccc(C(=O)N(C)C)c4)n3c2)c(OC)c1,-1.85% (inactive)
21,Nc1ncnc2c1ncn2[C@@H]1O[C@H](C(=O)N[C@@H](CCc2ccccc2)C(=O)NCC(=O)N2CCOCC2)[C@@H](O)[C@H]1O,-8.44% (inactive)
22,CC1(C)OC(=O)C2=C(CC(CCc3ccccc3)OC2c2ccc(Cl)cc2)O1 (stereo not drawn),0.87% (inactive)
23,CCn1c2ccccc2c2cc(NC(=O)C/C(C)=N/NC(=O)c3ccccc3N)ccc21,27% (active)
24,Clc1cccc2c1C1CC2CCN1Cc1ccccc1 (stereo not drawn),-8.11% (inactive)
